The record followed here is PubChem BioAssay (Tox21).

Records with an inconclusive call do not appear. The source made the active and inactive calls. Unless noted, the call rests on the fitted dose curve.

Experiment [1] is described as follows: Nuclear factor erythroid 2-related factor 2/antioxidant responsive element (Nrf2/ARE) small molecule agonists: qHTS cell viability counter screen in human keratinocytes (AID 1919968; active means well fitted curve in the direction sought with a large enough effect in the repeat runs; an effect the other way counts as inactive or inconclusive; further: nearly all actives have a fitted effect of over 55% in size). The method in brief: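 Cytotoxicity was multiplexed with the Nrf2/ARE luciferase assay in the same wells. Stably transfected HaCaT keratinocytes were treated with test compounds for 23 h at 37 C. Cell viability was then measured by CellTiter-Fluor fluorescence.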
(In general: In qHTS, concentration-response curves come from the screen itself.)

A short description of experiment [2]: Nuclear factor erythroid 2-related factor 2/antioxidant responsive element (Nrf2/ARE) small molecule agonists: luciferase reporter gene qHTS assay in human keratinocytes (AID 1919969; further: nearly all actives have a fitted effect of over 35% in size; further: potency means the concentration at half of the fitted maximal effect). (In general: A reporter such as luciferase makes a cellular process visible.)
For experiment [3], the target named is Gonadotropin-releasing hormone receptor (Homo sapiens) (UniProt P30968). Put plainly: Human gonadotropin-releasing hormone receptor (GnRHR) small molecule agonists, calcium flux assay in GnRHR-HEK293 cells (AID 1920063). Further: nearly all actives have a fitted effect of over 35% in size. A digest of the protocol:
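Agonist activity was measured as intracellular calcium flux in HEK293 cells engineered to stably express human GnRHR. After dye loading for 1 hour at 37 C, compounds in DMSO were added and fluorescence was followed for 3 minutes.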
Background: A change in cytosolic calcium serves as a functional read-out for many receptors and channels.

Experiment [4] has as its target KiSS-1 receptor (Homo sapiens) (UniProt Q969F8). Kind of experiment: Human kisspeptin (KISS1R) small molecule agonists, calcium flux assay in KISS1R-HEK293 cells (AID 1920064; active means well fitted curve in the direction sought with a large enough effect in the repeat runs; an effect the other way counts as inactive or inconclusive). The method in brief: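 Agonist activity is monitored as intracellular calcium rise in engineered HEK293 cells carrying human KISS1R. Cells are dye-loaded for 1 h at 37 C before compound addition, and fluorescence is recorded for 3 min.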

Experiment [5] is described as follows: G protein-coupled receptor (GPCR) small molecule agonists, calcium flux assay: HEK293 wild type cell line counter screen (AID 1920065). A digest of the protocol: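 Seed cells, incubate 18 h (37 C, 5% CO2); add calcium dye, 1 h at 37 C; pin-transfer compounds, ATP control or DMSO; read fluorescence 480/540 nm each second for 3 min.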
The nature of experiment [6]: p53 small molecule agonists, cell-based qHTS assay with human liver microsomes (AID 1963577). A digest of the protocol:
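Fluorescence of the beta-lactamase reporter in p53RE-bla cells, detected with LiveBLAzer substrate (2 h, room temperature, dark), served as the read-out after 16 h compound exposure at 37 C with human liver microsomes and NADPH, each 0.5 mg/mL final.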

The nature of experiment [7]: p53 small molecule agonists, cell-based qHTS assay with rat liver microsomes (AID 1963578). The method in brief:
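Cells carrying a p53 response element–beta-lactamase reporter were plated and rested 5 h, then dosed with compound in DMSO plus rat liver microsomes and NADPH, each at 0.5 mg/mL final. After 16 h at 37 C, LiveBLAzer substrate was added for 2 h.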

Experiment [8] can be described thus: p53 small molecule agonists, cell-based qHTS assay with human liver microsomes: qHTS cell viability counter screen (AID 1963579). Further: nearly all actives have a fitted effect of over 45% in size. A digest of the protocol:
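Cytotoxicity counter screen: p53RE-bla, 4,000 cells/well; 5 h settle, 37 C/5% CO2; cpd + HLM 0.5 mg/mL + NADPH 0.5 mg/mL (final); 16 h, 37 C; CellTiter-Glo, 30 min RT, luminescence.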

Experiment [9] in a line: p53 small molecule agonists, cell-based qHTS assay: qHTS cell viability counter screen (AID 1963581). Further: nearly all actives have a fitted effect of over 45% in size. A digest of the protocol:
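Viability was counter-screened in parallel with the p53 agonist reporter by measuring intracellular ATP luminescence in the same HCT-116 p53RE-bla wells after 16 h compound treatment at 37 C.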

The nature of experiment [10]: p53 small molecule agonists, cell-based qHTS assay (AID 1963582; active means well fitted activation curve with a large enough effect in the signal ratio in the repeat runs, not every such curve was filed as active; the % refers to the signal ratio). A digest of the protocol: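 Cells carrying a p53-responsive bla reporter are treated with test compounds for 16 h at 37 C; beta-lactamase activity is then detected with LiveBLAzer B/G FRET substrate after 2 h at room temperature.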
The target in experiment [11] is 5-hydroxytryptamine receptor 2A (Homo sapiens) (UniProt P28223). Kind of experiment: 5-hydroxytryptamine receptor 2A (HTR2A) small molecule antagonists, cell-based qHTS assay (AID 1963586). Further: nearly all actives have a fitted effect of over 45% in size. A digest of the protocol:
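CHO cells stably expressing human HTR2A were plated for 18 h at 37 C, then loaded with calcium dye for 1 h. Compounds were preincubated 5 min at room temperature before DOI (4 nM solution) was added. Kinetic fluorescence was read for 3 min.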

Experiment [12] has the same target. Put plainly: 5-hydroxytryptamine receptor 2A (HTR2A) small molecule agonists, cell-based qHTS assay (AID 1963587). Further: nearly all actives have a fitted effect of over 30% in size. A digest of the protocol: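 HTR2A-CHO cells, plated 18 h at 37 C/5% CO2, dye-loaded 1 h at 37 C; compounds in DMSO added by pin tool (agonist mode). Intracellular calcium flux read as kinetic fluorescence on FDSS over 2 min at 1 s intervals.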
Experiment [13] deals with Muscarinic acetylcholine receptor M1 (Homo sapiens) (UniProt P11229). Kind of experiment: Cholinergic receptor muscarinic 1 (CHRM1) small molecule antagonists, cell-based qHTS assay (AID 1963588). Further: nearly all actives have a fitted effect of over 40% in size. A digest of the protocol:
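Compounds were tested at 15 concentrations in three independent runs. Dye-loaded CHRM1-CHO cells were exposed 5 min at room temperature before stimulation by acetylcholine added at 50nM. Intracellular calcium was read kinetically on FDSS for 3 min.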

For experiment [14] the target is unchanged. Put plainly: Cholinergic receptor muscarinic 1 (CHRM1) small molecule agonists, cell-based qHTS assay (AID 1963589). Further: nearly all actives have a fitted effect of over 35% in size. A digest of the protocol:
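Cells were plated and incubated 18 h at 37 C/5% CO2, loaded with calcium dye for 1 h at 37 C, then treated with compounds in DMSO. Fluorescence was recorded kinetically at 1 sec intervals.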

Experiment [15] can be described thus: cAMP Responsive Elements (CRE) small molecule antagonists, cell-based qHTS assay (AID 1963591; active means well fitted inhibition curve with a large enough effect in the signal ratio in the repeat runs, not every such curve was filed as active; the % refers to the signal ratio). The method in brief: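 Cells (CRE-bla HEK 293T, DMEM with 10% dialyzed FBS and 25 mM HEPES) are seeded and incubated 18 h. Compounds are added with NKH477 agonist at 0.25 uM final for 3 h, then FRET substrate for 2 h.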
Experiment [16] addresses Beta-2 adrenergic receptor (Homo sapiens) (UniProt P07550). Kind of experiment: Adrenergic beta2 receptor (ADRB2) small molecule antagonists, cell-based qHTS assay (AID 1963592). Further: series mostly up to about 92 µM; nearly all actives have a fitted effect of over 50% in size. The method in brief:
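Assay format: CHO-ADRB2 cells, 18-20hr seeding at 37C/5% CO2, then compound plus 1nM isoproterenol agonist mix for 0.5hr RT. Homogeneous time-resolved fluorescence cAMP detection after 1hr, expressed as 665/615 nm ratio.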

For experiment [17] the target is unchanged. Kind of experiment: Adrenergic beta2 receptor (ADRB2) small molecule agonists, cell-based qHTS assay (AID 1963593).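 Further: CHO cells stably overexpressing human ADRB2.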 A digest of the protocol:
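CHO cells stably over-expressing ADRB2 were plated overnight at 37C, then dosed with compounds plus a stimulation mix containing 100uM IBMX and 25uM Ro-20-1724 for 0.5hr at room temperature. cAMP was measured by HTRF competition, 1hr.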

The target of experiment [18] is D(2) dopamine receptor (Homo sapiens) (UniProt P14416). Put plainly: Dopamine D2 receptor (DRD2) small molecule antagonists, cell-based qHTS assay (AID 1963595; active means well fitted inhibition curve with a large enough effect in the signal ratio in the repeat runs, with a control signal flat; the % refers to the signal ratio). The method in brief:
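DRD2-HEK293; 0.1 mM Ro20-1724; cpd 10 min RT; NKH477 200 nM + quinpirole 12 nM, 30 min RT; HTRF cAMP (cAMP-d2/anti-cAMP cryptate), 665/620 nm ratio after 1 h.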

Experiment [19] is described as follows: cAMP Responsive Elements (CRE) small molecule agonists, cell-based qHTS assay (AID 1963590). A digest of the protocol:
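Cells carrying a CRE-driven beta-lactamase reporter (HEK 293T) are seeded, incubated overnight (18 h), and treated with test compounds for 3 h at 37 C; reporter activity is then detected with a FRET substrate after 2 h at room temperature.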

The target in experiment [20] is D(2) dopamine receptor (Homo sapiens) (UniProt P14416). Put plainly: Dopamine D2 receptor (DRD2) small molecule agonists, cell-based qHTS assay (AID 1963594). Further: nearly all actives have a fitted effect of over 35% in size. A digest of the protocol:
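HEK293 cells stably expressing DRD2 were cultured 24 h at 37 C, then given Ro20-1724 (0.1 mM final) and compounds for 10 min at room temperature. NKH477 (200nM) was then added for 30 min. cAMP was read by HTRF.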

Sequence of 5-hydroxytryptamine receptor 2A (Homo sapiens) (P28223 whole entry, looked up): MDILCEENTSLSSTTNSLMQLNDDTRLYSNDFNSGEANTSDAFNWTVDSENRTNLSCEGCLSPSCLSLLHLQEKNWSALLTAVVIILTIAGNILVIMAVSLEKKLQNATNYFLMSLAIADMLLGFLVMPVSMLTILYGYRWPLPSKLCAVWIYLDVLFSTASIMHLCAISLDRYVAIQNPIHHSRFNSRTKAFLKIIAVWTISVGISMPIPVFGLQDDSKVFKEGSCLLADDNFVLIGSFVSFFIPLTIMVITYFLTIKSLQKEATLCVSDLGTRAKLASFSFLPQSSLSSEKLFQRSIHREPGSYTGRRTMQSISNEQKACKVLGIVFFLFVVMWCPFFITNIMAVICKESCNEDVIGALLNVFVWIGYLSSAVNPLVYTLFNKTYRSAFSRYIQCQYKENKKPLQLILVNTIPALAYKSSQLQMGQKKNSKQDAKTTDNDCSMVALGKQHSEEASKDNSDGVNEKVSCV
Sequence of Muscarinic acetylcholine receptor M1 (Homo sapiens) (P11229 whole entry, looked up): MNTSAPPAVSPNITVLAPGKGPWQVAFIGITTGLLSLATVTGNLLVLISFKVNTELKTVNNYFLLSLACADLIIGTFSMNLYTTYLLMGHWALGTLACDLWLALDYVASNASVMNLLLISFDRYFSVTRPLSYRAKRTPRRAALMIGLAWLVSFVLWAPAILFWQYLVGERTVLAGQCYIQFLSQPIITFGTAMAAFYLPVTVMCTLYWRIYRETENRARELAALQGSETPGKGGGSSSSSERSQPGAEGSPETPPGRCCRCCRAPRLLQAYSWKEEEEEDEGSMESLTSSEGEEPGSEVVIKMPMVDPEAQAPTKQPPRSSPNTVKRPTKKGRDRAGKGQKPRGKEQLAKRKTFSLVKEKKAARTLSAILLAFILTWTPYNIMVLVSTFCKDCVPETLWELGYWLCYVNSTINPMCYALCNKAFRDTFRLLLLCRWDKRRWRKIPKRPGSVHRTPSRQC
Sequence of Beta-2 adrenergic receptor (Homo sapiens) (P07550 whole entry, looked up): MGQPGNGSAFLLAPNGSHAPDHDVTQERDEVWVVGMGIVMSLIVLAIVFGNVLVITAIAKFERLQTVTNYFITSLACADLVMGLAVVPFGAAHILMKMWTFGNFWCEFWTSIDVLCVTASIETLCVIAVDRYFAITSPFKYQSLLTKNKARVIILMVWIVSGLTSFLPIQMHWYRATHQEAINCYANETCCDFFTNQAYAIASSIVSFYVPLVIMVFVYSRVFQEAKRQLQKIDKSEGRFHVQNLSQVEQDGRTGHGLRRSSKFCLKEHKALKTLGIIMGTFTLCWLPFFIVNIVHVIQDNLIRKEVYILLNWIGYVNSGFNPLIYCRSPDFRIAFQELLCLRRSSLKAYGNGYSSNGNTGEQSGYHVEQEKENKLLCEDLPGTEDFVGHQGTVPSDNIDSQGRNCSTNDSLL
Sequence of KiSS-1 receptor (Homo sapiens) (Q969F8 whole entry, looked up): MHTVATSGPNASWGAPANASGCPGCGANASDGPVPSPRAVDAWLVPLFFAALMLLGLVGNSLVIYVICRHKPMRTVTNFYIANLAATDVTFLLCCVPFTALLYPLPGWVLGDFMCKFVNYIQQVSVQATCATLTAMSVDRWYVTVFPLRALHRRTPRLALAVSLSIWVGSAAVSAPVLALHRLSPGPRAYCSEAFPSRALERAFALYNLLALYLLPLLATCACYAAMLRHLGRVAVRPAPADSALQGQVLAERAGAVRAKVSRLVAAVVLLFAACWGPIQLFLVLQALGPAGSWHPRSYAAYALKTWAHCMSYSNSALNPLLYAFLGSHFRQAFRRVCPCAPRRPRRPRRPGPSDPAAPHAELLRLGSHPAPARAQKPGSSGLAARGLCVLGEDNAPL
Sequence of Gonadotropin-releasing hormone receptor (Homo sapiens) (P30968 whole entry, looked up): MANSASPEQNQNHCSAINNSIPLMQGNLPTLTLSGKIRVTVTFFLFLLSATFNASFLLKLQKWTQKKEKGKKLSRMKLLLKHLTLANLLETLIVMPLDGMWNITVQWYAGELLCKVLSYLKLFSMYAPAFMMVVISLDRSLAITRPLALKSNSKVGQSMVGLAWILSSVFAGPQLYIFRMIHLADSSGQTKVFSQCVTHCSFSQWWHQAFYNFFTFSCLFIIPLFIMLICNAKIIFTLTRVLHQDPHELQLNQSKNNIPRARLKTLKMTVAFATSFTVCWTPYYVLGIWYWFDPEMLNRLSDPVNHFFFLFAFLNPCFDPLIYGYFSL
Sequence of D(2) dopamine receptor (Homo sapiens) (P14416 whole entry, looked up): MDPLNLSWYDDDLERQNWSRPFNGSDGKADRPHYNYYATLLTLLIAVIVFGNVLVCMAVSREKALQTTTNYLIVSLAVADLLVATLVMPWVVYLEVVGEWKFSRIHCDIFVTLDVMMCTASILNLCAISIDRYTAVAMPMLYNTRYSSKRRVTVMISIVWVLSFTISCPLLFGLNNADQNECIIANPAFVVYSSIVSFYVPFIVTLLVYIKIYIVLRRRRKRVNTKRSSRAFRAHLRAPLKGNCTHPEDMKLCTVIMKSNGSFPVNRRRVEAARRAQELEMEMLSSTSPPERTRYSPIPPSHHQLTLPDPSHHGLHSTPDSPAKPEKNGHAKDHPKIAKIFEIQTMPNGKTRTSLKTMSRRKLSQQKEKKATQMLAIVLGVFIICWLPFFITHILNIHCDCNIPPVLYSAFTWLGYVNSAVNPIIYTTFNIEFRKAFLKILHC

Take `Cl/C(=C\n1cncn1)c1ccc(Cl)cc1Cl`: the Potency result in experiment [1], in experiment [2], in experiment [3], in experiment [4], in experiment [5] and in experiment [6] was “inactive” throughout. In addition, the Potency result in [7], in experiment [8], in experiment [9], in experiment [10], in [11] and in [12] was “inactive” each time. Further, the Potency result in experiment [13], in experiment [14], in experiment [15], in experiment [16], in experiment [17] and in [18] was “inactive” in each case.

For the compound `Oc1ccc(Sc2ccc(O)cc2)cc1`, the Potency entry in [1], in experiment [3], in experiment [4], in experiment [5], in experiment [6] and in experiment [7] was “inactive” throughout. The Potency result in experiment [8], in [9], in experiment [10], in experiment [11], in experiment [12] and in experiment [13] was “inactive” in each case. The Potency entry in experiment [14], in experiment [19], in experiment [15], in experiment [16], in experiment [20] and in experiment [18] was “inactive” throughout. Also, the Potency in [2] is 57.2 µM (active).

In the case of `Cc1ccc(NC(=O)N(C)C)cc1NC(=O)N(C)C`, the Potency result in experiment [1], in [2], in experiment [3], in experiment [4], in experiment [5] and in experiment [6] was “inactive” throughout. Besides, the Potency result in experiment [7], in experiment [8], in experiment [9], in experiment [10], in experiment [11] and in experiment [12] was “inactive” throughout. For the same compound, the Potency result in [13], in experiment [14], in experiment [19], in experiment [15], in experiment [16] and in experiment [17] was “inactive” in each case. For the same compound, the Potency entry in [20] and in experiment [18] was “inactive” each time.

Turning to `O=C(O)c1ccc(OCCN2CCCCC2)cc1`, the Potency entry in experiment [1], in [2], in experiment [3], in experiment [4], in experiment [5] and in [6] was “inactive” in each case. In addition, the Potency entry in experiment [7], in experiment [8], in experiment [9], in experiment [10], in [11] and in [12] was “inactive” in each case. For the same compound, the Potency entry in [13], in experiment [14], in experiment [19], in [15], in experiment [20] and in experiment [18] was “inactive” in each case.

For the compound `O=C(Cl)c1ccc(C(=O)Cl)cc1`, the Potency entry in experiment [1], in experiment [2], in [3], in [4], in [5] and in experiment [6] was “inactive” each time. Moreover, the Potency entry in [7], in experiment [8], in experiment [9], in experiment [10], in experiment [11] and in experiment [12] was “inactive” each time. Moreover, the Potency entry in [13], in experiment [14], in [19], in experiment [15], in experiment [20] and in experiment [18] was “inactive” in each case.

Consider `C=C(C)[C@@H]1CC[C@@H](C)C[C@@H]1O`, for which the Potency entry in [1], in experiment [2], in experiment [3], in [4], in [5] and in experiment [6] was “inactive” in each case. The Potency result in [7], in [8], in experiment [9], in experiment [10], in experiment [11] and in experiment [12] was “inactive” in each case. The Potency entry in experiment [13], in [14], in experiment [19], in experiment [15], in experiment [16] and in experiment [17] was “inactive” each time. Besides, the Potency entry in experiment [20] and in [18] was “inactive” throughout.

As to `CCCCCC1CCC(=O)O1` (stereo unspecified), the Potency entry in experiment [1], in experiment [2], in experiment [3], in [4], in [5] and in [6] was “inactive” each time. Further, the Potency result in experiment [7], in [8], in experiment [9], in experiment [10], in experiment [11] and in experiment [12] was “inactive” throughout. The Potency result in experiment [13], in experiment [14], in [19], in experiment [15], in experiment [16] and in experiment [20] was “inactive” each time. In addition, the Potency entry in experiment [18] was “inactive”.

In the case of `CC(=O)OCCC1CCCCC1`, the Potency result in [1], in [2], in experiment [3], in experiment [4], in experiment [5] and in experiment [6] was “inactive” in each case. Also, the Potency entry in [7], in [8], in [9], in [10], in experiment [11] and in [12] was “inactive” in each case. Also, the Potency result in experiment [13], in experiment [14], in experiment [19], in [15], in experiment [16] and in experiment [20] was “inactive” each time. In addition, in [18], the Potency entry is “inactive”.
